The results in this text go back to PubChem BioAssay.

The target in one experiment is Albumin (Bos taurus) (UniProt P02769). As to the kind of experiment: bovine serum albumin binders on microarray, profiling panel, artefact control for SMM control protein annotation, biochemical, small-molecule microarray, Alexa647 label, 635/667 nm fluorescence (AID 1118).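 Note: score merges 667 nm emission intensity and signal-to-noise per printed compound spot.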 The conditions noted are these: BSA-A647 binding, fluorescence 635 nm, higher = more signal.
Chain of Albumin (Bos taurus) (P02769 whole entry, looked up): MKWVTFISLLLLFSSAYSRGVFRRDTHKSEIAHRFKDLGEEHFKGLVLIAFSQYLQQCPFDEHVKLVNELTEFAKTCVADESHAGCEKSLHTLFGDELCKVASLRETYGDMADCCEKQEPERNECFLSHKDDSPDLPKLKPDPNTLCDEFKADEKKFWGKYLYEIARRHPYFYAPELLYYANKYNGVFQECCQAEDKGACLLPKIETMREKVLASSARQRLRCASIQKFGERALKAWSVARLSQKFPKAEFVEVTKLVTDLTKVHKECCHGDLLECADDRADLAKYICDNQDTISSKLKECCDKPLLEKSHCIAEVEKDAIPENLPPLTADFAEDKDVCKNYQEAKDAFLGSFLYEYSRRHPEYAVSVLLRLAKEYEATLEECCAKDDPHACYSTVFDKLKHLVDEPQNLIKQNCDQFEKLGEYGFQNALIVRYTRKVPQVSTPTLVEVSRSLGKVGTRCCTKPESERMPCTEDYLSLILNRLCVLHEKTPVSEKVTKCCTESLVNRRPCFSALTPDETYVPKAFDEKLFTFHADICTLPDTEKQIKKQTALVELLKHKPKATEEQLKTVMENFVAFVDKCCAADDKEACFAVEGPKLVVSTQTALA
Experiment [1] is described as follows: small-molecule microarray binders of probe aXIP, primary screen, biochemical, NeuroSMM set, 635/667 nm fluorescence (AID 1119).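 Note: probe is the protein aXip251-270 applied at 1 µg/mL to compound-printed slides; binding of probe to printed compounds measured as 667 nm fluorescence plus signal to noise.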 Conditions: higher = more signal, called active from +8 up or from −8 down.
A short description of experiment [2]: small-molecule binders of probe aNOTCH3, primary screen, biochemical, small-molecule microarray, 635/667 nm fluorescence (AID 1120).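 Note: probe is a biotin-tagged antibody raised against NOTCH3 rather than NOTCH3 protein; score merges spot fluorescence near 667 nm with spot signal to noise.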 Conditions: higher = more signal.
The nature of experiment [3]: small-molecule binders of probe aNOTCH2, primary screen, biochemical, small-molecule microarray, 635/667 nm fluorescence (AID 1121).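 Note: score merges feature fluorescence read at 667 nm with its signal to noise.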 Conditions: higher = more signal.
Experiment [4] has as its target Carbonic anhydrase 2 (Homo sapiens) (UniProt P00918). As to the kind of experiment: CAII small-molecule binders, profiling panel, biochemical, small-molecule microarray, Alexa647-labelled CAII (AID 1122). Conditions: CAII-A647 binding fluorescence, higher = more signal.
The nature of experiment [5]: COS7 lysate on small-molecule microarray, probe aHis, 635 nm (AID 1123).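 Note: z-score combines 667nm fluorescence intensity with signal-to-noise per printed compound spot.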 Conditions: COS7 cell lysate, fluorescence, higher = more signal.
Experiment [6] in a line: compound binding in COS7 lysate, probe aLAP1, primary screen, cell lysate, small-molecule microarray (AID 1124).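 Note: lysate comes from COS7 cells expressing LAP1 and is applied at 0.3 µg/mL; score merges spot fluorescence near 667 nm with signal-to-noise over triplicate slides.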 The conditions noted are these: probe aLAP1, fluorescence, higher = more signal.
In the next experiment the test system is Sam68 (KHDRBS1). The experiment can be described thus: Sam68 small-molecule binders, primary screen, biochemical, small-molecule microarray, 635 nm fluorescence (AID 1125).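 Note: score merges 667 nm channel intensity with signal to noise over triplicate slides.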 Conditions: small-molecule microarray binding, higher = more signal.
The subject of experiment [7] is Chordin-like protein 2 (CHRDL2). The experiment can be described thus: CHRDL2 small-molecule binders, primary screen, biochemical, small-molecule microarray, 635 nm fluorescence (AID 1126).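 Note: printed compound slides probed with Chrdl2 protein at 4 µg/mL for 1 h at 4 C; score merges 667 nm emission intensity with signal to noise over three replicate slides.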 Conditions: small-molecule microarray binding, fluorescence 635 nm; higher = more signal.
The target in experiment [8] is Concanavalin-A (Canavalia ensiformis) (UniProt P02866). As to the kind of experiment: ConA small-molecule binders, primary screen, artefact control for SMM control protein annotation, biochemical, small-molecule microarray, Alexa647 label, 635 nm (AID 1127).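 Note: z combines 667 nm emission intensity with signal-to-noise across three replicate slides.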 Conditions: ConA-A647 binding fluorescence, higher = more signal.
Chain of Concanavalin-A (Canavalia ensiformis) (P02866 whole entry, looked up): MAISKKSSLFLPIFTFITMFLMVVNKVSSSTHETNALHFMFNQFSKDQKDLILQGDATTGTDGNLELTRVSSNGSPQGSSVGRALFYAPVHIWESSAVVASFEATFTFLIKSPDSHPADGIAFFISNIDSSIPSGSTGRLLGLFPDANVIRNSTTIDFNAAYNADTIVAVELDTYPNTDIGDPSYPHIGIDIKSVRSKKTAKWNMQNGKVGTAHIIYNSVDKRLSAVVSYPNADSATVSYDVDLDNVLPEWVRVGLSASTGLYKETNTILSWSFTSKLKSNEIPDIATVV
Experiment [9] is described as follows: anti-His antibody binders, primary screen, artefact control for SMM control protein annotation, biochemical, small-molecule microarray, 635 nm fluorescence (AID 1128).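 Note: score merges feature fluorescence with signal-to-noise for each printed compound spot.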 Conditions: anti-His Alexa647 antibody binding, higher = more signal.
For experiment [10], the system named is Human papillomavirus type 1a E7 protein (residues 1-88). The experiment can be described thus: HPV1a E7 small-molecule binders, primary screen, biochemical, small-molecule microarray, residues 1-88, 635 nm (AID 1129). Conditions: small-molecule microarray binding, fluorescence 635 nm; higher = more signal.
Experiment [11] has as its target Focal adhesion kinase 1 (Homo sapiens) (UniProt Q05397). The experiment can be described thus: small-molecule microarray binders of FAK, primary screen, biochemical, 635/667 nm fluorescence, BSA, DTT (AID 1130).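 Note: composite of spot emission at 667 nm and signal to noise over triplicate slides.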 The conditions noted are these: PTK2 binding, 635 nm fluorescence, higher = more signal.
Experiment [12] has as its system Fibrinogen (Alexa647-labelled). As to the kind of experiment: fibrinogen binders on compound microarrays, profiling panel, artefact control for SMM control-protein annotation, biochemical, small-molecule microarray, 635/667 nm fluorescence (AID 1131).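 Note: z-score merges 667 nm fluorescence with per-spot signal-to-noise over triplicate slides.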 Conditions: fibrinogen-A647 binding fluorescence, higher = more signal.
The target of experiment [13] is Follistatin (Homo sapiens) (UniProt P19883). The experiment can be described thus: follistatin binders on small-molecule microarrays, primary screen, biochemical, small-molecule microarray, 635/667 nm fluorescence (AID 1132). Conditions: FST binding, 635 nm fluorescence, higher = more signal.
Chain of Follistatin (Homo sapiens) (P19883 whole entry, looked up): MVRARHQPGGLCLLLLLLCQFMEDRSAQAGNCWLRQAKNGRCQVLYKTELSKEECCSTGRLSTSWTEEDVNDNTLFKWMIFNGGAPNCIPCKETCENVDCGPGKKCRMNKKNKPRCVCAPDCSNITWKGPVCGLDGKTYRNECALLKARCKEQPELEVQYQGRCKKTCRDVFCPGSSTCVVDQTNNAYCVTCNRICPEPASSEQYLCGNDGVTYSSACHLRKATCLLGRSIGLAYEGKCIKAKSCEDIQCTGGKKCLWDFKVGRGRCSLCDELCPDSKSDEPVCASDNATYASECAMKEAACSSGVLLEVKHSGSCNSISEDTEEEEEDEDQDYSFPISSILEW
Experiment [14] concerns the target Fibroblast growth factor 2 (Homo sapiens) (UniProt P09038). The experiment can be described thus: FGF2 binders on small-molecule microarrays, primary screen, biochemical, small-molecule microarray, 635/667 nm fluorescence (AID 1133). Conditions: small-molecule microarray binding, FGF2, fluorescence 635/667; higher = more signal.
The nature of experiment [15]: mitochondrial membrane potential change in A549 cells, profiling panel, cell-based, JC-1 fluorescence, basal, 24 h, 100 nL (AID 1138).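 Note: A549 lung adenocarcinoma cells under basal conditions with no added stimulus; test concentration not given here.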 The conditions noted are these: higher = more signal.
In another experiment the test system is Lefty1. The experiment can be described thus: Lefty1 binders on small-molecule microarrays, primary screen, biochemical, small-molecule microarray, 635/667 nm fluorescence (AID 1139). Conditions: small-molecule microarray binding, fluorescence 635/667; higher = more signal.
Experiment [16] concerns wheat germ agglutinin (Triticum aestivum), Alexa647-labelled. As to the kind of experiment: wheat germ agglutinin binders on compound microarrays, profiling panel, artefact control for SMM control-protein annotation, biochemical, small-molecule microarray, 635/667 nm fluorescence (AID 1140).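 Note: score merges 667 nm feature emission with signal to noise over triplicate slides.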 Conditions: WGA-A647 binding, 635 nm fluorescence, higher = more signal.
Experiment [17] concerns the target Luciferin 4-monooxygenase (Photinus pyralis) (UniProt P08659). The experiment can be described thus: firefly luciferase enzyme inhibitors, primary screen, biochemical, luminescence, purified enzyme, 2006 set (AID 1141).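 Note: cell-free assay with purified firefly luciferase at 100 ng per well in PBS; test concentration not given here.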 The conditions noted are these: SteadyGlo luminescence, 30 min, higher = more signal, called active from +8 up or from −8 down.

The source made the active and inactive calls.

Chain of Focal adhesion kinase 1 (Homo sapiens) (Q05397 whole entry, looked up): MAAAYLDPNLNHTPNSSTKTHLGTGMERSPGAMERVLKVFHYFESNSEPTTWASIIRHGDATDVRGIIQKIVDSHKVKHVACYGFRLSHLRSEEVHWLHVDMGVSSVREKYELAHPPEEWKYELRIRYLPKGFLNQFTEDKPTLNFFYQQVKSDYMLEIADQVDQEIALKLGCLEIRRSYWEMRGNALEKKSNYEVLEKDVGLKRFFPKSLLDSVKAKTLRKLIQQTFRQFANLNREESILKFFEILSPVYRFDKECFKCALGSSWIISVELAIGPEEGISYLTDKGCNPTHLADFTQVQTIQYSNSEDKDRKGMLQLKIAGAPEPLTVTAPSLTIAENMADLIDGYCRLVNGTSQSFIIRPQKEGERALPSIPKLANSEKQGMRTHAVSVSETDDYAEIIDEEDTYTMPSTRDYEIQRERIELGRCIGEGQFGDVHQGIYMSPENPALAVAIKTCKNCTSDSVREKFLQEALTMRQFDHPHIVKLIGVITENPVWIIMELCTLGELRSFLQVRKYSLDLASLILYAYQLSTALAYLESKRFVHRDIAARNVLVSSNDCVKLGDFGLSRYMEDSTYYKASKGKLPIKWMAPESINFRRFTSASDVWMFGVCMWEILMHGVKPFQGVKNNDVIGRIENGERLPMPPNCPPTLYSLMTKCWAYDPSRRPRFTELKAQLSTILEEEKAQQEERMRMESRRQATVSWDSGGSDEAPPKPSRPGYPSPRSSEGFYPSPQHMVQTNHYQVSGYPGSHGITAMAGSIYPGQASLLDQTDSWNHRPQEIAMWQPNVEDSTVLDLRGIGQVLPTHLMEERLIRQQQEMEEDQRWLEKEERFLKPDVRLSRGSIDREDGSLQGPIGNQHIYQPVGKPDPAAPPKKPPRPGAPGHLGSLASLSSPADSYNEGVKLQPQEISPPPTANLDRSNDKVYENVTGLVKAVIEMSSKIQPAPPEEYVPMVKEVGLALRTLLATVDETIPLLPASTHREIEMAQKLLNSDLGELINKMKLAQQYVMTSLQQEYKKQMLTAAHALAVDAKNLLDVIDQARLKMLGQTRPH
Chain of Fibroblast growth factor 2 (Homo sapiens) (P09038 whole entry, looked up): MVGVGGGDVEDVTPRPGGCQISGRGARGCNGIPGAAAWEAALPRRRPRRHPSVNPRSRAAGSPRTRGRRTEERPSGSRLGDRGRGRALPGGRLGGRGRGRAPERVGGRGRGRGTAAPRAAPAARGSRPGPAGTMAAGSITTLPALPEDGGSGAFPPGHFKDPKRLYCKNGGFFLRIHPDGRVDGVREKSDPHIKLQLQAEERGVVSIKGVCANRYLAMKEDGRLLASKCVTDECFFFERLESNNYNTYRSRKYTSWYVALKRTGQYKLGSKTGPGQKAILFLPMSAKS
Chain of Luciferin 4-monooxygenase (Photinus pyralis) (P08659 whole entry, looked up): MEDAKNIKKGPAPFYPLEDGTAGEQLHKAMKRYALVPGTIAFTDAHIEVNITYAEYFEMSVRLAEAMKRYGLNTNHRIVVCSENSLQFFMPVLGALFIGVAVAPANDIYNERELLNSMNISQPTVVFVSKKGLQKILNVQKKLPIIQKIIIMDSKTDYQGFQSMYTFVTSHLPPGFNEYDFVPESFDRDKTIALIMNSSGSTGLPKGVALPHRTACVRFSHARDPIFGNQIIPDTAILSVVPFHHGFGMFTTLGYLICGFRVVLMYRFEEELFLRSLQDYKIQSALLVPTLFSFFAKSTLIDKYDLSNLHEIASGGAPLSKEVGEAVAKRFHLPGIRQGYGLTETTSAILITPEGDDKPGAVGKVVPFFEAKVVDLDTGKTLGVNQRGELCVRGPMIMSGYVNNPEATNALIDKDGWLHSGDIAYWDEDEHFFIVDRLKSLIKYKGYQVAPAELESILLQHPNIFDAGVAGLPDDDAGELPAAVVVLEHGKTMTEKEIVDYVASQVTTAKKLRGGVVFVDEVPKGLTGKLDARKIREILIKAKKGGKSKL

For `CC(C)C(=C=CC[C@@H](O)c1ccc(CO)o1)CCO`, the composite z-score with Albumin (Bos taurus) was -0.596; in [2], -0.0984; in [3], -0.11; in [4], 0.795; in experiment [5], 0.57; in experiment [6], -0.0333. The composite z-score in the experiment on Sam68 (KHDRBS1) is 0.541; in [7], 0.107; in [8] it was 0.349; in experiment [9] it was 0.635; in [10], -0.356; in experiment [11], -0.7. In addition, the composite z-score in experiment [12] came to 0.401; in [13], 0.987; in experiment [14], 1.05; in the experiment on Lefty1, 0.759; in experiment [16], 0.308. In experiment [1], the composite Z-score is 1.71 (inactive). Moreover, the z-score in experiment [15] was 1.86; in experiment [17], -2.15 (inactive).

On to `O=C(O)[C@H]1C[C@H]2C(=O)NCC(=O)N2[C@H]1c1cccc(OCCO)c1`, for which the composite z-score with Albumin (Bos taurus) is -0.542; in [2], 0.173; in experiment [3] it was -0.126; in experiment [4] it was 0.502; in [5], 0.787; in experiment [6], -0.156. In addition, the composite z-score amounted to 0.89 with Sam68 (KHDRBS1); 0.0805 in experiment [7]; 1.09 in experiment [8]; 1.48 in experiment [9]; 0.221 in experiment [10]; 0.457 in experiment [11]. Further, the composite z-score in [12] is 0.742; in [13], 1.27; in experiment [14] it was 0.161; with Lefty1 it was -0.13; in experiment [16], 0.655. For the same compound, in experiment [1], the composite Z-score is 0.0953 (inactive). The z-score in experiment [15] was 1.14; in [17], -1.6 (inactive).

Turning to `CC(C)(C)OC(=O)CC[C@@]12N=C(c3ccc(OCCCO)cc3)O[C@@H]1c1ccccc1N(Cc1ccccc1)C2=O`, the composite z-score in the experiment with Albumin (Bos taurus) was 0.0674; in experiment [2], -0.122; in experiment [3] it was -0.0318; in [4], 0.434; in experiment [5] it was 1.67; in [6], 0.583. Further, the composite z-score in the experiment on Sam68 (KHDRBS1) stood at 1.15; in [7] it was 0.145; in experiment [8] it was 1.05; in experiment [9] it was 2.92; in experiment [10], 1; in [11], 1.16. The composite z-score in experiment [12] worked out at 0.214; in experiment [13], 1.39; in [14], 0.54; with Lefty1, 0.345; in experiment [16] it was 0.036. The composite Z-score in [1] was 1.83 (inactive). Also, the z-score in [15] is 1.43; in [17], -2.14 (inactive).

For `COC(=O)C1=CC(c2ccc(CO)cc2)=CC(C2CC2)N(C)C=C1C(=O)OC` (stereo not given), the composite z-score with Albumin (Bos taurus) was 0.965; in [2], -0.0903; in [3], -0.0617; in experiment [4] it was 0.874; in experiment [5], 1.73; in experiment [6], 0.969. Moreover, the composite z-score with Sam68 (KHDRBS1) is 0.862; in experiment [7], -0.73; in experiment [8] it was -0.0948; in experiment [9], 0.822; in [10] it was -0.203; in experiment [11] it was 0.883. Also, the composite z-score is 0.707 in experiment [12]; -0.743 in experiment [13]; -0.326 in [14]; -0.615 with Lefty1; 1.28 in [16]. Further, the composite Z-score in [1] is 0.498 (inactive). For the same compound, the figures for the z-score in [15] and in experiment [17] were 1.63 and -1.8 (inactive), respectively.

On to `C=CCN1C(=O)[C@@]2(O[C@@H](CCO)[C@H]([Si](C)(C)c3ccc(OC)cc3)[C@H]2C)c2cc(N(C=O)c3ccccc3)ccc21`, for which the composite z-score was 0.377 with Albumin (Bos taurus); -0.0918 in experiment [2]; -0.0895 in experiment [3]; 0.246 in experiment [4]; 0.396 in [5]; 0.222 in [6]. Besides, the composite z-score in the experiment with Sam68 (KHDRBS1) is 0.807; in experiment [7], -0.332; in [8] it was 0.67; in experiment [9], 1.03; in [10], 0.721; in experiment [11], -0.115. Moreover, the composite z-score in [12] amounted to 0.373; in experiment [13] it was 0.203; in experiment [14], 0.0479; in the experiment on Lefty1 it was 0.124; in experiment [16] it was 0.918. In addition, in experiment [1], the composite Z-score is 0.459 (inactive). In addition, the z-score in experiment [15] is -0.688; in [17], -1.66 (inactive).
